The source made the active and inactive calls.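 The calls were made as follows, unless noted: active = inhibition at or above 50% at 10 µM; inactive = inhibition below 50%.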
What was measured:
[1] = inhibitors of TNFa-induced NFkB p65 translocation, primary screen, imaging, HUVEC, MLSMR starter and 10KST1 sets (AID 438;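 active = inhibition above 20% together with a positive visual image hit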;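 also: compound added about 3h40 before a 20 min TNFalpha stimulation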;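 as to inhibition: signal is the nuclear over cytoplasmic p65 intensity ratio per well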); settings: HUVEC TNFa-induced p65 nuclear translocation; cell count: measured here: nuclei count (cytotoxicity indicator), at 2.08 µM; inhibition: at 2 µM, stronger effect = higher value, 0% TNFa-plus-vehicle, 100% no-TNFa wells
[2] = reduction of polyQ htt aggregates in cells – imaging, exon1htt(103Q)mCFP cells, high-content imaging, primary screen (AID 483;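 active = visual image review flags a hit and inhibition of aggregation exceeds 20%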;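 also: compound exposure lasted 3 days before fixation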;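 as to nuclei count: percent of the per-plate median nuclei count of sample wells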); settings: exon1htt(103Q)mCFP cell line, aggregate imaging, at 2 µM; inhibition of aggregation: stronger effect = higher value; nuclei count: measured here: cell count, toxicity
[3] = endothelial E-selectin expression blockers – imaging, HUVEC, immunofluorescence, MLSMR starter and 10KST1 sets, primary screen (AID 487;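 active = visually confirmed hit in the image check and inhibition above 20%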;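 as to inhibition: signal is fraction of cell area covered by stained E-selectin grains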;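 as to nuclei count: 100% = median nuclei count of all wells on the same plate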); settings: HUVEC TNFalpha-induced E-selectin immunofluorescence imaging, at 2 µM; inhibition: stronger effect = higher value; nuclei count: measured here: cell number, toxicity
[4] = target: Voltage-gated potassium channel subunit beta-2 (Rattus norvegicus) (UniProt P62483); experiment: inhibitors of rat Kvbeta2 reductase activity – biochemical, NADPH fluorescence, primary screen (AID 622;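 active = fluorescence slope higher than the sample average by over 3 SD, cut at about -0.22 in these data, passing the limit was not always enough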;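 also: slope of raw intensity against log time taken from 70 to 1610 s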); settings: recombinant KvBeta, 4-cyanobenzaldehyde reduction, at 10 µM, stronger effect = higher value
Voltage-gated potassium channel subunit beta-2 (Rattus norvegicus), sequence (P62483 whole entry, looked up): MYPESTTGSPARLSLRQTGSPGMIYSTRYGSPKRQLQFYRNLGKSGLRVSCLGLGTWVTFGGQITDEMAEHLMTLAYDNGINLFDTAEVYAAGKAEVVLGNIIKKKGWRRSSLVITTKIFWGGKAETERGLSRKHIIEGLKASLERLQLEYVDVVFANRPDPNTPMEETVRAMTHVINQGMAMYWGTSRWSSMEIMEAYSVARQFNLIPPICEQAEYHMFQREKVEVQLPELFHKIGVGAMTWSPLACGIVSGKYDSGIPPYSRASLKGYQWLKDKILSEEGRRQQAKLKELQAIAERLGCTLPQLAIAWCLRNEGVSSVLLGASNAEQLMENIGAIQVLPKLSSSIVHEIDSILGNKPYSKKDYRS

[5] = target: Voltage-gated potassium channel subunit beta-2 (Rattus norvegicus) (UniProt P62483); experiment: enhancers of rat Kvbeta2 NADPH turnover – biochemical, NADPH fluorescence, primary screen (AID 623;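 active = NADPH fluorescence slope more negative than the mean of all samples by about 3 SD, 99.7% confidence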;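 also: fluorescence intensity change per second fitted from 20 to 320 s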); settings: Recombinant KvBeta, NADPH fluorescence decrease slope, 10 min; at 10 µM; stronger effect = lower value
[6] = target: Alpha-2C adrenergic receptor (Homo sapiens) (UniProt P18825); experiment: compounds altering alpha2C-coupled GIRK flux – cell-based, HEK293 alpha2C/GIRK1/2, thallium flux, primary screen (AID 624;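 active = fluorescence slope after compound addition differing from the mean of all screened samples at 99.7% confidence, in either direction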;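 also: slope of fluorescence ratio to pre-addition baseline per second over 15 to 24 s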); settings: thallium flux BTC fluorescence, at 10 µM, actives lie on both sides
Alpha-2C adrenergic receptor (Homo sapiens), sequence (P18825 whole entry, looked up): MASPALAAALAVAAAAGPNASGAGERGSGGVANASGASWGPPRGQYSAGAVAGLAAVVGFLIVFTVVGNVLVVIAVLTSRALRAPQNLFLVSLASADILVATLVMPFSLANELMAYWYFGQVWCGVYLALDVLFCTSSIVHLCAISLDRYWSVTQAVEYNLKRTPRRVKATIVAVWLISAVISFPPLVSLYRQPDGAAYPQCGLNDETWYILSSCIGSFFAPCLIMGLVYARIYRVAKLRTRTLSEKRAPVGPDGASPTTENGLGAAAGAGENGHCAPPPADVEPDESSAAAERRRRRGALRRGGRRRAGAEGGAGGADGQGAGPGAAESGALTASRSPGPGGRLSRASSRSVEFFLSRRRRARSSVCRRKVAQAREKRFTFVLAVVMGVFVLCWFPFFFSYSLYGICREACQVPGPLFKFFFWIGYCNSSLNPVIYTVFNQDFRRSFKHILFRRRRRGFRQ

[7] = blockers of RIG-like receptor reporter activation – cell-based, Sendai virus stimulus, luciferase, 10K MLSCN set, TLR/RLR signaling modifier project, primary screen (AID 602276); settings: HEK293 RL24 IRF3 luciferase reporter, at 10 µM, stronger effect = higher value;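 also: firefly luciferase from ISG56 promoter only with Renilla not read in this screen; 0% = Sendai virus plus DMSO and 100% = medium plus DMSO without virus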
[8] = TLR3 IRF3 reporter activation blockers – cell-based, poly I:C stimulus, luciferase, 10K MLSCN set, primary screen (AID 602277;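 active = inhibition of the reporter signal at or above 50%; inactive = inhibition below 50%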); settings: HEK293-TLR3 RL24 IRF3 luciferase reporter, at 10 µM, stronger effect = higher value

Row | Compound | cell count [1] | inhibition [1] | inhibition of aggregation [2] | nuclei count [2] | inhibition [3] | nuclei count [3] | fluorescence slope [4] | NADPH fluorescence slope [5] | slope [6] | inhibition [7] | inhibition [8]
1 | CCOc1ccc(N2CC(C(=O)Nc3ccccc3OC)CC2=O)cc1 (centres undefined) | 663 | -3.4% (inactive) | -8.5% (inactive) | 89% | -21.8% (inactive) | 126% | -0.404 (inactive) | 2.8e-05 (inactive) | 0.00536 (inactive) | 5.76% (inactive) | -2.71% (inactive)
2 | O=C(CCN1C(=O)c2ccccc2C1=O)N1CCN(C(=O)c2ccccc2)CC1 | 548 | 2.5% (inactive) | 7.3% (inactive) | 98.2% | -145% (inactive) | 118% | -0.491 (inactive) | -4.1e-05 (inactive) | 0.00673 (inactive) | 9.17% (inactive) | 19.5% (inactive)
3 | Cc1noc(/C=C/N(C)C)c1S(=O)(=O)N1CCc2ccccc21 | 611 | 3.4% (inactive) | 24.9% (inactive) | 89.8% | -60.7% (inactive) | 115% | -0.558 (inactive) | -8.6e-06 (inactive) | 0.00715 (inactive) | -1.69% (inactive) | 55.2% (active)
4 | c1cc(CNc2ccc3c(c2)OCO3)ccn1 | 240 | -3.9% (inactive) | 17.7% (inactive) | 83.7% | -91.7% (inactive) | 112% | -0.48 (inactive) | -1.4e-05 (inactive) | 0.00585 (inactive) | -9.22% (inactive) | 13.6% (inactive)
5 | C/C=C(\C)c1nnc(NC(=O)C(C)C)s1 | 382 | -29% (inactive) | -12.2% (inactive) | 98.7% | -50.6% (inactive) | 95.4% | -0.474 (inactive) | 2.8e-06 (inactive) | 0.00558 (inactive) | -13.7% (inactive) | -7.26% (inactive)
6 | O=c1oc2ccccc2cc1NCc1ccccc1O | 644 | 2.1% (inactive) | -25% (inactive) | 115% | -19.5% (inactive) | 106% | -0.594 (inactive) | -1.9e-05 (inactive) | 0.00653 (inactive) | -15.8% (inactive) | -21.8% (inactive)
7 | N#CC(C(=O)NCCc1ccccc1)c1nc2ccccc2nc1N1CCOCC1 (centres undefined) | 389 | 5.7% (inactive) | -43.6% (inactive) | 103% | -176% (inactive) | 118% | -0.401 (inactive) | -2e-05 (inactive) | 0.00348 (inactive) | -27.6% (inactive) | -40.4% (inactive)
8 | COC(=O)c1ccccc1NC(=O)c1ccc(-c2ccccc2F)o1 | 516 | -5.3% (inactive) | -24.1% (inactive) | 111% | -37.1% (inactive) | 103% | -0.469 (inactive) | -1.5e-06 (inactive) | 0.00728 (inactive) | 19.2% (inactive) | -29.6% (inactive)
9 | CN(C)CCCNC(=O)c1ccc(CN(c2ccccc2)S(C)(=O)=O)cc1 | 641 | 1% (inactive) | -1.7% (inactive) | 101% | 25.8% (inactive) | 84.7% | -0.43 (inactive) | -0.000115 (inactive) | 0.00575 (inactive) | 8.82% (inactive) | 24.2% (inactive)
10 | CCOC(=O)Cc1nnc(NC(=O)c2ccccc2OCC)s1 | 583 | 12.6% (inactive) | 5.3% (inactive) | 102% | -43.9% (inactive) | 123% | -0.448 (inactive) | -0.000111 (inactive) | 0.005 (inactive) | 4.48% (inactive) | 4.72% (inactive)
11 | COC(=O)c1sc(N2C(=O)C(O)=C(C(=O)c3ccc(C)o3)C2c2ccc(F)cc2)nc1C (centres undefined) | 325 | 3% (inactive) | 10.4% (inactive) | 96.6% | 35.1% (inactive) | 109% | -0.419 (inactive) | -5.6e-05 (inactive) | 0.0054 (inactive) | 18.3% (inactive) | 4.43% (inactive)
12 | COc1cc(NC(=O)C(C)Oc2ccccc2)c(C(=O)O)cc1OC (centres undefined) | 622 | -1.5% (inactive) | -0.9% (inactive) | 108% | -23.7% (inactive) | 101% | -0.606 (inactive) | -2.5e-05 (inactive) | 0.00509 (inactive) | 19% (inactive) | 19.4% (inactive)
13 | CCSc1nnc(NC(=O)CCNS(=O)(=O)c2cc(Br)cnc2N)s1 | 243 | -1.3% (inactive) | 3.8% (inactive) | 93.5% | 32.4% (inactive) | 80.5% | -0.444 (inactive) | 1.8e-05 (inactive) | 0.0065 (inactive) | 2.91% (inactive) | 8.81% (inactive)
14 | COc1ccc2ccccc2c1CN1CCN(C)CC1 | 441 | -7.1% (inactive) | -14.9% (inactive) | 93.7% | -40.6% (inactive) | 123% | -0.444 (inactive) | -0.000107 (inactive) | 0.00594 (inactive) | 7.96% (inactive) | 27.9% (inactive)

Reference: PubChem BioAssay
